Source: PubChem
hERG WT inh: inhibitors of human wildtype KCNH2 potassium channel. Q12809. U2OS, BacMam KCNH2, thallium flux FluxOr; active compounds read low. activity change, % at 1.84 µM. 340,000 tested, 0.37% active;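 active = maximum activity change below -70%; inconclusive = maximum activity change between -70% and -50%; inactive = maximum activity change above -50%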; also: % is scaled to controls: 0 for no effect and ±100 for the full control effect
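U2OS cells were transduced with wild-type KCNH2 virus (2.03 x 10^8 / mL) for 4 h at room temperature, then cultured overnight at 37 C. Thallium flux was read with FluxOr dye. Rate constants were normalized to DMSO controls.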
KCNH2 3.1 inh: inhibitors of human KCNH2 3.1 potassium channel isoform | 340,000 tested, 0.95% active | activity change, % (tested at about 1.8 µM) | U2OS KCNH2 3.1, thallium flux FluxOr; active compounds read low;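 active = maximum activity change below -70%; inconclusive = maximum activity change from -70% to -50%; inactive = maximum activity change above -50%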;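 also: thallium influx rate constant from kinetic fluorescence after stimulation buffer; % is scaled to controls: 0 for no effect and ±100 for the full control effect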
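U2OS cells transduced with KCNH2 3.1 mutant virus (1.77 x 10^8 /mL, 4 h), plated overnight at 37 C, loaded 45 min with FluxOr dye plus Red40 quencher. Thallium flux rate constant from kinetic reads after stimulation buffer, normalised to controls.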
Chronic BCR inh: inhibitors of chronic active B-cell receptor signaling. ABC-DLBCL IkBa-CBG/CBR reporter, luminescence ratio, 4 h. Potency, µM (highest dose often 46.1 µM), for inactives: top-dose activity change, negative = inhibition, actives largely listed as inhibitors. 340,000 tested, 0.05% active; active = well fitted inhibition curve with a large enough effect in the signal ratio, with a control signal flat, not every such curve was filed as active; inconclusive = small, poorly fitted or top-dose-only effect, or effect the other way, or a change in a side signal; the % refers to the signal ratio;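 also: potency is read from the fitted curve at half-maximal effect; plate controls were basal doxycycline-induced cells for no effect and cells given 10 µM MG132 for full effect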
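TMD8 ABC-DLBCL cells carrying doxycycline-inducible green luciferase fused to IkappaBalpha plus unfused red luciferase were exposed to compounds (up to 46 uM) for 4 hrs at 37C. Activity came from the overlap-corrected green/red luminescence ratio.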
ClpP mod: qHTS Assay for Activators of ClpP; Potency, µM (titrated, usually from 57.5 µM), for inactives: top-dose activity change, negative = active; purified B. subtilis ClpP, FRET peptide cleavage, 20 min; AID 651965, 2013; 340,000 tested, 1.9% active; ATP-dependent Clp protease proteolytic subunit (Bacillus subtilis (strain 168)), P80244; active = well fitted falling curve with a large enough effect; inconclusive = small, poorly fitted or top-dose-only effect; inactive = no such curve, though single readings can be large or run the other way; also: potency is read from the fitted curve at half-maximal effect; the source files actives as falling curves though it sought activators and does not explain the sign; nearly all actives have a fitted effect of over 65% in size
Target sequence (P80244 whole entry, looked up): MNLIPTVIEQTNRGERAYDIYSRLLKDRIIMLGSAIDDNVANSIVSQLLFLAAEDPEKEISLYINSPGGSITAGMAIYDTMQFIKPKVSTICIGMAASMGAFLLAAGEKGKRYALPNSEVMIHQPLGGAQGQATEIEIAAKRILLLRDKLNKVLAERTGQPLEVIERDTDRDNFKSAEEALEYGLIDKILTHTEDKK
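FRET quenching reversal measured ClpP activation: 10 microg/mL B. subtilis ClpP at pH 8 with the FRET-FV decapeptide, read at 430 nm after 320 nm excitation. The 20-min minus 0-min signal was scaled between DMSO/no-enzyme wells and ADEP (5.8 microM final).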
LDHA block: LDHA (human) enzyme inhibition. P00338. purified LDHA, NADH/diaphorase-resazurin fluorescence; active compounds read low. activity change, % (values are at about 110 or 230 µM). 480,000 tested, 0.15% active. AID 1347041; in the data active = activity change below about -30%; inconclusive = mostly about -25% to -30%;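 also: plate controls were DMSO wells for no effect and wells without enzyme for full effect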
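Remaining NADH was detected by diaphorase (0.133 mg/mL) converting 37 µM resazurin to fluorescent resorufin, read at 0 and 20 minutes. The preceding 5-minute room-temperature reaction used 2 nM LDHA, 0.2 mM sodium pyruvate and 0.06 mM NADH at pH 7.4.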
ALOX12 inh: blocks human arachidonate 12S-lipoxygenase; P18054; purified 12hLO, xylenol orange hydroperoxide absorbance; Potency, µM (highest dose often 108 µM), without a hit: at the highest dose activity change, negative = inhibition, actives largely listed as inhibitors; 580,000 tested, 1.1% active; AID 1671190; active = well fitted inhibition curve with a large enough effect; inconclusive = small, poorly fitted or top-dose-only effect, or another doubt; inactive = no such curve, though single readings can be large or run the other way; also: potency is read from the fitted curve at half-maximal effect; % is scaled to controls: 0 for no effect and ±100 for the full control effect
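Hydroperoxide product was detected by ferrous iron/xylenol orange as the 573 to 405 nm absorbance ratio. Arachidonic acid at 40 uM (final) was turned over for 30 min at room temperature by 150 nM human 12hLO, pH 7.0 Hepes buffer, after 15 min compound preincubation.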
Numbers without * were called inactive; ! = a repeat was not active. Sampled rows, rich in hits. Any-hit rate of the full collection: about 3%.

`CCc1ccc2nc(N(CCN(C)C)C(=O)/C=C/c3cccs3)sc2c1` gave hERG WT inh -42.7, KCNH2 3.1 inh -126.6*, Chronic BCR inh inconclusive, ClpP mod 0.3% and LDHA block -1.8.
`O=C(O)c1ccc(NC(=S)NC(=O)c2cccc(COc3ccccc3)c2)cc1` gave hERG WT inh -2.6, KCNH2 3.1 inh -3.6, Chronic BCR inh inconclusive, ClpP mod 1.0%, LDHA block -3.0 and ALOX12 inh 7.94µM*.
`CC(C)(C)NC(=O)CSc1cc(C(=O)NC2CC2)c2ccccc2n1` gave LDHA block -20.1 and ALOX12 inh 14.1%.
Screening Cc1ccc(C(=O)N/C(=C\c2ccc(Br)cc2)c2nc(=S)[nH][nH]2)cc1 returned hERG WT inh 3.1, KCNH2 3.1 inh 9.4, Chronic BCR inh 29.2%, ClpP mod -1.1%, LDHA block 3.3 and ALOX12 inh 15.8µM*.
For OCC1(Cc2ccccc2)CCN(CCCC2CCCC2)CC1 the results were hERG WT inh -34.6, KCNH2 3.1 inh -75.0*, Chronic BCR inh -4.4%, ClpP mod 0.8%, LDHA block -5.5 and ALOX12 inh inconclusive.
For COc1ccccc1CNCC(=O)NCc1ccc(C)cc1 the results were hERG WT inh -2.0, KCNH2 3.1 inh -70.5*, Chronic BCR inh -9.2%, ClpP mod -0.2%, LDHA block -19.9 and ALOX12 inh -12.4%.
Screening Cc1ccc(-c2nn(-c3ccccc3)cc2C=C2C(=O)CC(C)(C)CC2=O)cc1 returned hERG WT inh 0.4, KCNH2 3.1 inh 1.0, Chronic BCR inh inconclusive, ClpP mod 0.9%, LDHA block -4.8 and ALOX12 inh 7.94µM*.
Clc1ccc2nc(C3CCN(Cc4ccccc4)CC3)[nH]c2c1 was read as hERG WT inh 3.8, KCNH2 3.1 inh inconclusive, Chronic BCR inh 7.6%, ClpP mod -2.1%, LDHA block -6.4 and ALOX12 inh -2.4%.
For COc1ccc(Cl)cc1NC(=O)CC(=O)Nc1cc(Cl)ccc1OC the results were hERG WT inh -8.8, KCNH2 3.1 inh 0.3, Chronic BCR inh inconclusive, LDHA block -4.3 and ALOX12 inh 1.0%.
For O=C(OCc1ncc(-c2ccc(F)cc2)o1)c1ccc(Cl)cc1 the results were LDHA block 6.4 and ALOX12 inh -17.7%.
For O=C(Cn1nc(-c2ccccc2Cl)ccc1=O)Nc1ccccc1-c1ccccc1 the results were hERG WT inh 21.4, KCNH2 3.1 inh -6.1, Chronic BCR inh 12.1%, ClpP mod 14.1µM*, LDHA block 5.4 and ALOX12 inh -7.0%.
Screening Cc1ccc(-c2cnc(SCC(=O)Nc3cccc(Cl)c3)o2)cc1C returned LDHA block -4.9 and ALOX12 inh 0.7%.
For CC(=O)NC1(C)CCN(Cc2ccccc2-c2cccc(C(C)=O)c2)C1 (stereo not drawn) the results were ALOX12 inh 35.5µM*.
S=C(NCCc1ccccc1)N/N=C/c1c(Cl)cccc1Cl was read as hERG WT inh 8.4, KCNH2 3.1 inh -15.9, Chronic BCR inh inconclusive, ClpP mod 0.6%, LDHA block -2.4 and ALOX12 inh 39.8µM*.
`CCCCn1c(N)c(N(C(=O)c2cc3c(s2)CCC3)C2CCCC2)c(=O)[nH]c1=O` gave LDHA block -8.0 and ALOX12 inh -28.0%.
